Source: PubChem BioAssay (Tox21)
A number with no mark means an inactive call. Inconclusive results are not listed. Where a call stands in place of a potency, no number is given. Calls of active or inactive are those of the source. Unless noted, calls come from the whole dose curve.

Key:
[1] = Nuclear factor erythroid 2-related factor 2/antioxidant responsive element (Nrf2/ARE) small molecule agonists: qHTS cell viability counter screen in human keratinocytes (AID 1919968; active = well fitted curve in the direction sought with a large enough effect in the repeat runs; an effect the other way counts as inactive or inconclusive; note: nearly all actives have a fitted effect of over 55% in size)
Outline: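 Parallel cytotoxicity read: KeratinoSens HaCaT cells, compound treatment 23 h, viability by CellTiter-Fluor fluorescence 1 h post-reagent.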

[2] = Nuclear factor erythroid 2-related factor 2/antioxidant responsive element (Nrf2/ARE) small molecule agonists: luciferase reporter gene qHTS assay in human keratinocytes (AID 1919969); note: nearly all actives have a fitted effect of over 35% in size; note: potency is the fitted concentration of half-maximal effect
[3] = molecular target: Gonadotropin-releasing hormone receptor (Homo sapiens) (UniProt P30968); assay: Human gonadotropin-releasing hormone receptor (GnRHR) small molecule agonists, calcium flux assay in GnRHR-HEK293 cells (AID 1920063); note: nearly all actives have a fitted effect of over 35% in size
Sequence of Gonadotropin-releasing hormone receptor (Homo sapiens) (P30968 whole entry, looked up): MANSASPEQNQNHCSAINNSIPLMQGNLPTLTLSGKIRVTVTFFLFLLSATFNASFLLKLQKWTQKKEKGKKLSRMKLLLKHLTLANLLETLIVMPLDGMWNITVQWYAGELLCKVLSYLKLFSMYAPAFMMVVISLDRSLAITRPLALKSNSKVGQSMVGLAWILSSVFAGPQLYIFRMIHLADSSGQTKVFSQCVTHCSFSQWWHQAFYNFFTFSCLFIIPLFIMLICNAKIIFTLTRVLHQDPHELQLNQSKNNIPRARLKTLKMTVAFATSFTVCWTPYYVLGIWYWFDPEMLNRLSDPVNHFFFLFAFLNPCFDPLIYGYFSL
Outline: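 Calcium flux, agonist mode, human GnRHR stably integrated in HEK293; dye 1 h at 37 C before compound; Ex/Em=480/540 kinetic read, 3 min; 15 concentrations, triplicate.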

[4] = molecular target: KiSS-1 receptor (Homo sapiens) (UniProt Q969F8); assay: Human kisspeptin (KISS1R) small molecule agonists, calcium flux assay in KISS1R-HEK293 cells (AID 1920064; active = well fitted curve in the direction sought with a large enough effect in the repeat runs; an effect the other way counts as inactive or inconclusive)
Sequence of KiSS-1 receptor (Homo sapiens) (Q969F8 whole entry, looked up): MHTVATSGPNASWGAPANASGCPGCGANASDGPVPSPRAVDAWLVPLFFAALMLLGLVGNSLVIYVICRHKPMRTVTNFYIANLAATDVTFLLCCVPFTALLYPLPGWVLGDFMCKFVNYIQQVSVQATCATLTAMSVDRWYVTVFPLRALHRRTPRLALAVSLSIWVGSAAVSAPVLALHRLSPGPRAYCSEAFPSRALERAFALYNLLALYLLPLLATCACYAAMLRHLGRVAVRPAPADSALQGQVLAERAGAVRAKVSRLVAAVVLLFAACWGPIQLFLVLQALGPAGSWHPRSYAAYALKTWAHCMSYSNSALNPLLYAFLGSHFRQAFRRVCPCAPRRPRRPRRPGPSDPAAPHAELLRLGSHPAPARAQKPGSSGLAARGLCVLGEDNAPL
Outline: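 Triplicate 15-concentration series were applied to dye-loaded human KISS1R HEK293 cells, and agonist-evoked calcium fluorescence was captured for 3 min.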

[5] = G protein-coupled receptor (GPCR) small molecule agonists, calcium flux assay: HEK293 wild type cell line counter screen (AID 1920065)
Outline: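 Non-specific calcium responders were flagged by adding DMSO-dissolved compounds to dye-loaded cells and reading 480/540 nm fluorescence each second for 3 min; ATP served as positive control.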

[6] = p53 small molecule agonists, cell-based qHTS assay with human liver microsomes (AID 1963577);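 note: p53 response element beta-lactamase reporter cells with liver microsomes plus NADPH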
Outline: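 In this qHTS, p53 response-element beta-lactamase cells receive test compound together with a microsome/NADPH activating system (0.5 mg/mL final each) and are incubated 16 h at 37 C before LiveBLAzer fluorescence detection.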

[7] = p53 small molecule agonists, cell-based qHTS assay with rat liver microsomes (AID 1963578)
Outline: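 Agonist mode in p53RE-bla reporter cells, with compounds co-incubated 16 h at 37 C alongside 0.5 mg/mL rat liver microsomes and 0.5 mg/mL NADPH (final), followed by a 2 h LiveBLAzer detection step.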

[8] = p53 small molecule agonists, cell-based qHTS assay with human liver microsomes: qHTS cell viability counter screen (AID 1963579); note: nearly all actives have a fitted effect of over 45% in size
Outline: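 Metabolically activated exposure: compounds, human liver microsomes and NADPH (0.5 mg/mL final apiece) were added to p53RE-bla cells seeded 5 h earlier, left 16 h at 37 C, and then assessed for viability by CellTiter-Glo luminescence.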

[9] = p53 small molecule agonists, cell-based qHTS assay with rat liver microsomes: qHTS cell viability counter screen (AID 1963580); note: nearly all actives have a fitted effect of over 45% in size
Outline: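 Counter screen for cytotoxicity under metabolic activation: rat liver microsomes and NADPH, 0.5 mg/mL final each, added with compounds to p53RE-bla HCT-116 cells; 16 h at 37 C, then ATP luminescence read.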

[10] = p53 small molecule agonists, cell-based qHTS assay: qHTS cell viability counter screen (AID 1963581); note: nearly all actives have a fitted effect of over 45% in size
Outline: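 Multiplexed with the reporter read, a CellTiter-Glo step (30 min, room temperature) gauges ATP-based viability of HCT-116 p53RE-bla cells after 16 h compound incubation at 37 C.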

[11] = p53 small molecule agonists, cell-based qHTS assay (AID 1963582; active = well fitted activation curve with a large enough effect in the signal ratio in the repeat runs, not every such curve was filed as active; the % refers to the signal ratio)
Outline: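 Beta-lactamase reporter cells (p53RE-bla) treated with compounds for 16 h at 37 C; FRET substrate, 2 h, room temperature; fluorescence intensity.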

[12] = molecular target: 5-hydroxytryptamine receptor 2A (Homo sapiens) (UniProt P28223); assay: 5-hydroxytryptamine receptor 2A (HTR2A) small molecule antagonists, cell-based qHTS assay (AID 1963586); note: nearly all actives have a fitted effect of over 45% in size
Sequence of 5-hydroxytryptamine receptor 2A (Homo sapiens) (P28223 whole entry, looked up): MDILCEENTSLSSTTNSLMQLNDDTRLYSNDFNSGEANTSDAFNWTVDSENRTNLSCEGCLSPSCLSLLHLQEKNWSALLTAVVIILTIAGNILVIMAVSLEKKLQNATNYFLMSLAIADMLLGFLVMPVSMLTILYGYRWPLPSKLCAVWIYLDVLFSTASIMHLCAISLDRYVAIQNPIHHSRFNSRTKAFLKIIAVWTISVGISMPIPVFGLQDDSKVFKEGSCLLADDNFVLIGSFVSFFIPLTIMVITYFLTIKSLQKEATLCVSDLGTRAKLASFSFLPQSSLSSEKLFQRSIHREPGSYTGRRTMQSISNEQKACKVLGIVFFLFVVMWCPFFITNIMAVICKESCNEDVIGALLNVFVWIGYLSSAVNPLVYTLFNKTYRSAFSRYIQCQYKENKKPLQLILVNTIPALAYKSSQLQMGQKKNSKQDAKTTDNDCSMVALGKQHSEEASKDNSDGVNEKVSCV
Outline: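 CHO cells stably expressing human HTR2A were plated for 18 h at 37 C, then loaded with calcium dye for 1 h. Compounds were preincubated 5 min at room temperature before DOI (4 nM solution) was added. Kinetic fluorescence was read for 3 min.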

[13] = molecular target: 5-hydroxytryptamine receptor 2A (Homo sapiens) (UniProt P28223); assay: 5-hydroxytryptamine receptor 2A (HTR2A) small molecule agonists, cell-based qHTS assay (AID 1963587); note: nearly all actives have a fitted effect of over 30% in size
Outline: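 HTR2A-CHO cells, plated 18 h at 37 C/5% CO2, dye-loaded 1 h at 37 C; compounds in DMSO added by pin tool (agonist mode). Intracellular calcium flux read as kinetic fluorescence on FDSS over 2 min at 1 s intervals.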

[14] = molecular target: Muscarinic acetylcholine receptor M1 (Homo sapiens) (UniProt P11229); assay: Cholinergic receptor muscarinic 1 (CHRM1) small molecule antagonists, cell-based qHTS assay (AID 1963588); note: nearly all actives have a fitted effect of over 40% in size; note: potency is the fitted concentration of half-maximal effect
Sequence of Muscarinic acetylcholine receptor M1 (Homo sapiens) (P11229 whole entry, looked up): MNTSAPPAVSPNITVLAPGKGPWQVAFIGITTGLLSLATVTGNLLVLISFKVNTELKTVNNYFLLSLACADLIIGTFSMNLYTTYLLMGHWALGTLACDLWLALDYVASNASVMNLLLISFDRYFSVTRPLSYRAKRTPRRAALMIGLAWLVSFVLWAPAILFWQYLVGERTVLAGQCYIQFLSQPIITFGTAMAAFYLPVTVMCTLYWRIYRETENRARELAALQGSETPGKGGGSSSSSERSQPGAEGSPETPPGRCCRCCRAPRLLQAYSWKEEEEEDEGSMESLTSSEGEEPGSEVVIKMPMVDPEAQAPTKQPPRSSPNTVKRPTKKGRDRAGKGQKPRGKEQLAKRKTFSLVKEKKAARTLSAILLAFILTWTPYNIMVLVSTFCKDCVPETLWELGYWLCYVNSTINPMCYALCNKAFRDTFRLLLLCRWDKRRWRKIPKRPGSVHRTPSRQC
Outline: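 Compounds were tested at 15 concentrations in three independent runs. Dye-loaded CHRM1-CHO cells were exposed 5 min at room temperature before stimulation by acetylcholine added at 50nM. Intracellular calcium was read kinetically on FDSS for 3 min.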

[15] = molecular target: Muscarinic acetylcholine receptor M1 (Homo sapiens) (UniProt P11229); assay: Cholinergic receptor muscarinic 1 (CHRM1) small molecule agonists, cell-based qHTS assay (AID 1963589); note: nearly all actives have a fitted effect of over 35% in size
Outline: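 qHTS, 15-point titration, 3 independent runs: compounds pin-transferred onto dye-loaded CHRM1-CHO cells (human M1), calcium fluorescence followed every second to detect agonism.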

[16] = cAMP Responsive Elements (CRE) small molecule antagonists, cell-based qHTS assay (AID 1963591; active = well fitted inhibition curve with a large enough effect in the signal ratio in the repeat runs, not every such curve was filed as active; the % refers to the signal ratio)
Outline: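 Fluorescence intensity from cleaved LiveBLAzer B/G substrate (2 h, room temperature) quantified CRE-bla activity in HEK 293T cells exposed 3 h to compound with 0.25 uM final NKH477.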

[17] = molecular target: Beta-2 adrenergic receptor (Homo sapiens) (UniProt P07550); assay: Adrenergic beta2 receptor (ADRB2) small molecule antagonists, cell-based qHTS assay (AID 1963592); note: nearly all actives have a fitted effect of over 50% in size; note: potency is the fitted concentration of half-maximal effect
Sequence of Beta-2 adrenergic receptor (Homo sapiens) (P07550 whole entry, looked up): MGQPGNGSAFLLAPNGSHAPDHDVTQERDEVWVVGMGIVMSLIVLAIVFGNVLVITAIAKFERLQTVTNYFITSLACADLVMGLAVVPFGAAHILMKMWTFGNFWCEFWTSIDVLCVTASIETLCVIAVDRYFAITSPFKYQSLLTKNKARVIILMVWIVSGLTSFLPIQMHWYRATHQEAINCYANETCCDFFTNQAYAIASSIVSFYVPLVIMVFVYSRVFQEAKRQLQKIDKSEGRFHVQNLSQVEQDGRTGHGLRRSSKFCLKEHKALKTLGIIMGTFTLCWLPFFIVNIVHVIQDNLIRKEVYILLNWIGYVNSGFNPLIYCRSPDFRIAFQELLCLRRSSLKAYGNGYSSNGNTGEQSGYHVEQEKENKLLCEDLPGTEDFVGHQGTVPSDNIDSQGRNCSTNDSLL
Outline: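 Assay format: CHO-ADRB2 cells, 18-20hr seeding at 37C/5% CO2, then compound plus 1nM isoproterenol agonist mix for 0.5hr RT. Homogeneous time-resolved fluorescence cAMP detection after 1hr, expressed as 665/615 nm ratio.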

[18] = molecular target: D(2) dopamine receptor (Homo sapiens) (UniProt P14416); assay: Dopamine D2 receptor (DRD2) small molecule agonists, cell-based qHTS assay (AID 1963594); note: nearly all actives have a fitted effect of over 35% in size
Sequence of D(2) dopamine receptor (Homo sapiens) (P14416 whole entry, looked up): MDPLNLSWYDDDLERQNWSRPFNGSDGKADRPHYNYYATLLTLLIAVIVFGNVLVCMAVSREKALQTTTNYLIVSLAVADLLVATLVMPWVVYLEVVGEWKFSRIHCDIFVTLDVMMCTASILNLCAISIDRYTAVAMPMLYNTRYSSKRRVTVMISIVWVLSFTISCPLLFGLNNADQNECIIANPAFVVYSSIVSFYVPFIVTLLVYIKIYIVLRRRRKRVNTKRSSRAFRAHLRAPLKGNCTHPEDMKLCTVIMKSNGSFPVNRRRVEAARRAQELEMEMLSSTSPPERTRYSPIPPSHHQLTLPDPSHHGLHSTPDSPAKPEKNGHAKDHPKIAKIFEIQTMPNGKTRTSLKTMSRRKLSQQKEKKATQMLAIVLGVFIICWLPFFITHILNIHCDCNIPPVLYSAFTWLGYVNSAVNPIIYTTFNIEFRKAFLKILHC
Outline: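 HEK293 cells stably expressing DRD2 were cultured 24 h at 37 C, then given Ro20-1724 (0.1 mM final) and compounds for 10 min at room temperature. NKH477 (200nM) was then added for 30 min. cAMP was read by HTRF.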

[19] = molecular target: D(2) dopamine receptor (Homo sapiens) (UniProt P14416); assay: Dopamine D2 receptor (DRD2) small molecule antagonists, cell-based qHTS assay (AID 1963595; active = well fitted inhibition curve with a large enough effect in the signal ratio in the repeat runs, with a control signal flat; the % refers to the signal ratio)
Outline: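 Readout: HTRF cAMP, cAMP-d2 competing with cellular cAMP for anti-cAMP cryptate, read after 1 h. Cells: DRD2-HEK293. Conditions: 0.1 mM Ro20-1724, 12 nM quinpirole, 200 nM NKH477, 30 min RT.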

[20] = cAMP Responsive Elements (CRE) small molecule agonists, cell-based qHTS assay (AID 1963590)
Outline: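 Quantitative HTS for CRE agonists: HEK 293T CRE-bla cells, overnight plating, 3 h compound incubation at 37 C/5% CO2, then 2 h room-temperature LiveBLAzer B/G FRET substrate loading.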

Row | Structure (SMILES) | Potency [1] | Potency [2] | Potency [3] | outcome [4] | outcome [5] | Potency [6] | Potency [7] | Potency [8] | Potency [9] | Potency [10] | Potency [11] | Potency [12] | Potency [13] | Potency [14] | Potency [15] | Potency [16] | Potency [17] | Potency [18] | Potency [19] | Potency [20]
1 | c1ccc(SSc2ccccc2)cc1 | inactive | 27.5 µM (active) | inactive | inactive | inactive | inactive | inactive | inactive | inactive | inactive | inactive | inactive | inactive | inactive | inactive | inactive | inactive | inactive | inactive | 
2 | C=CN1CCCCCC1=O | inactive | inactive | inactive | inactive | inactive | inactive | inactive | inactive | inactive | inactive | inactive | inactive | inactive | inactive | inactive | inactive | inactive | inactive | inactive | 
3 | c1ccc(CCNc2nc(-c3ccccc3)cs2)cc1 | inactive | 0.596 µM (active) | inactive | inactive | inactive | inactive | inactive | inactive | inactive | inactive | inactive | inactive | inactive | inactive | inactive |  |  | inactive |  | inactive
4 | Cc1cc(N)c2cc(NC(=O)Nc3ccc4nc(C)cc(N)c4c3)ccc2n1 | inactive | inactive | inactive | inactive | inactive | inactive | inactive | inactive | inactive | inactive | inactive | inactive | inactive | inactive | inactive | inactive |  | inactive |  | 
5 | COc1ccc(-n2nc(C(F)F)cc2-c2ccc(S(C)=O)cc2)cc1 (stereo not drawn) | inactive | inactive | inactive | inactive | inactive | inactive | inactive | inactive | inactive | inactive | inactive | inactive | inactive | inactive | inactive |  | inactive | inactive | inactive | 
6 | Cc1nc(C2CCCCC2)c(-c2ccc(S(N)(=O)=O)c(F)c2)o1 | inactive | inactive | inactive | inactive | inactive | inactive | inactive | inactive | inactive | inactive | inactive | inactive | inactive | inactive | inactive |  | inactive | inactive | inactive | 
7 | CCCCC1CCCCC(=O)O1 (stereo not drawn) | inactive | inactive | inactive | inactive | inactive | inactive | inactive | inactive | inactive | inactive | inactive | inactive | inactive | inactive | inactive | inactive | inactive |  | inactive | 
8 | COc1ccccc1OCC(O)CN1CCN(CC(=O)Nc2c(C)cccc2C)CC1 (stereo not drawn) | inactive | inactive | inactive | inactive | inactive | inactive | inactive | inactive | inactive | inactive | inactive | inactive | inactive | inactive | inactive |  | 11.9 µM (active) | inactive | inactive | inactive
9 | CN1CC(=O)NC1=N | inactive | inactive | inactive | inactive | inactive | inactive | inactive | inactive | inactive | inactive | inactive | inactive | inactive | inactive | inactive |  | inactive | inactive | inactive | inactive
10 | COc1ccccc1N1CCN(CCCNc2cc(=O)n(C)c(=O)n2C)CC1 | inactive | inactive | inactive | inactive | inactive | inactive | inactive | inactive | inactive | inactive | inactive | inactive | inactive | 10.3 µM (active) | inactive |  | 13.3 µM (active) |  | inactive | inactive
11 | CC1CCc2c(N3CCC(O)CC3)c(F)cc3c(=O)c(C(=O)O)cn1c23 (stereo not drawn) | inactive | inactive | inactive | inactive | inactive | inactive | inactive | inactive | inactive | inactive | inactive | inactive | inactive | inactive | inactive |  | inactive | inactive |  | 
12 | O=C(OCCCCCOC(=O)c1ccccc1)c1ccccc1 | inactive | inactive | inactive | inactive | inactive | inactive | inactive | inactive | inactive | inactive | inactive | inactive | inactive | inactive | inactive | inactive | inactive | inactive | inactive | 
13 | COC[C@H](c1ccc(C(F)(F)F)cc1)N1CCN(C2(C)CCN(C(=O)c3c(C)ncnc3C)CC2)C[C@H]1C | inactive | inactive | inactive | inactive | inactive | inactive | inactive | inactive | inactive | inactive | inactive | inactive | inactive | 5.16 µM (active) | inactive |  | inactive | inactive | inactive | 
14 | CC(C)(O)C(=O)c1ccccc1 | inactive | inactive | inactive | inactive | inactive | inactive | inactive | inactive | inactive | inactive | inactive | inactive | inactive | inactive | inactive | inactive | inactive | inactive | inactive | 
15 | CCCCN(CCCC)C(=O)N(CCCC)CCCC | inactive | 61.1 µM (active) | inactive | inactive | inactive | inactive | inactive | inactive | inactive | inactive | inactive | inactive | inactive | inactive | inactive |  | inactive | inactive | inactive | 
